The values below come from PubChem BioAssay (NCI).

Some test systems named below: DU-145 prostate; K-562 leukemia; MALME-3M melanoma; MDA-MB-231 breast; RXF 393 renal; SF-268 CNS; SF-295 CNS; SF-539 CNS; UACC-257 melanoma; M14 melanoma.
Holding throughout (test): NCI-60 one-dose screen, 48 h (100 = growth as untreated, 0 = no growth, -100 = all killed)
What all share (details): 10 µM unless noted

SMILES strings stand for the structures. About 83,000 compounds went through this panel and 20% of them were active in at least one assay; those are over-represented in the sample as a whole.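 Step 1: grow cells in 96-well plates. Step 2: add test compound at a single concentration. Step 3: incubate 48 h. Step 4: record percent growth.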 Unmarked numbers belong to inactive results. The source made the active and inactive calls. Rule for the calls: active = growth percent below 10; inactive = the rest.

In the case of `O=C(C1CCC1)N1N=C(c2ccc(-n3ccc(C(F)(F)F)n3)cc2)CC1c1ccc[nH]1` (stereo not given), the growth is 103% with DU-145 prostate; 77.4% in the experiment with K-562 leukemia; 98.6% in the experiment with MALME-3M melanoma; 83.1% in the experiment with MDA-MB-231 breast; 115% with RXF 393 renal; 102% in the experiment on SF-268 CNS. Further, the growth in the experiment on SF-295 CNS is 95%; with SF-539 CNS it was 98%; in the experiment on UACC-257 melanoma, 92.2%; with M14 melanoma, 93.2%.

On to `N#C/C(=C\c1ccccn1)c1nc2cc(Cl)ccc2s1`, for which the growth with DU-145 prostate was 92.8%; in the experiment on K-562 leukemia it was 48.3%; with MALME-3M melanoma it was 87.5%; with MDA-MB-231 breast, 61.3%; in the experiment on RXF 393 renal it was 60.3%; in the experiment with SF-268 CNS, 68.8%. Also, the growth in the experiment on SF-295 CNS was 94.4%; with SF-539 CNS, 63.1%; in the experiment with UACC-257 melanoma, 91.8%; in the experiment with M14 melanoma, 89.9%.

On to `Fc1ccc2c(-c3cncn3CCc3ccccc3)c[nH]c2c1`, for which the growth with DU-145 prostate was 104%; with K-562 leukemia, 74.6%; with MALME-3M melanoma it was 91.4%; in the experiment on MDA-MB-231 breast, 87.8%; in the experiment on RXF 393 renal it was 79.6%; in the experiment with SF-268 CNS, 83.9%. The growth with SF-295 CNS was 83.5%; with SF-539 CNS, 94.6%; in the experiment on UACC-257 melanoma it was 94.6%; with M14 melanoma, 90.8%.

`CN(C)c1ccc(C2C(C#N)=C(/N=C/c3ccccc3)Oc3c2ccc2ccccc32)cc1` (stereo not given): the growth in the experiment with DU-145 prostate is 87.8%; in the experiment on K-562 leukemia, 17.1%; with MALME-3M melanoma, 77.8%; with MDA-MB-231 breast, 58.1%; in the experiment with RXF 393 renal, 75.9%; in the experiment on SF-268 CNS it was 66.5%. Further, the growth with SF-295 CNS is 49.5%; with SF-539 CNS it was 68.6%; in the experiment on UACC-257 melanoma it was 82.7%; with M14 melanoma it was 59.4%.

Take `CC(=O)N1c2ccccc2NC2=C(C(=O)NC2(C)C)C1c1ccco1` (stereo not given): the growth with DU-145 prostate was 100%; in the experiment with K-562 leukemia, 77.1%; with MALME-3M melanoma it was 80.5%; with MDA-MB-231 breast it was 96.4%; with RXF 393 renal it was 58%; with SF-268 CNS, 77.2%. The growth in the experiment on SF-295 CNS was 96.6%; with SF-539 CNS, 94.6%; with UACC-257 melanoma, 75.1%; in the experiment with M14 melanoma, 68.6%.

Turning to `N#Cc1cc(-c2nc3ccccc3s2)c(=O)n(NS(=O)(=O)c2ccccc2)c1N`, the growth with DU-145 prostate is 116%; in the experiment with K-562 leukemia it was 104%; in the experiment with MALME-3M melanoma it was 112%; in the experiment with MDA-MB-231 breast, 91%; in the experiment on RXF 393 renal it was 113%; in the experiment with SF-268 CNS it was 97.4%. Besides, the growth is 111% in the experiment with SF-295 CNS, 100% in the experiment on SF-539 CNS, 111% in the experiment on UACC-257 melanoma and 107% with M14 melanoma.

`NC1=NN=C(N)C1=Cc1cc2ccccc2n2nnnc12`: the growth in the experiment with DU-145 prostate was 100%; in the experiment with K-562 leukemia it was 92.9%; in the experiment on MALME-3M melanoma it was 108%; with MDA-MB-231 breast it was 95.5%; with RXF 393 renal, 110%; with SF-268 CNS, 98.6%. Moreover, the growth is 99.3% in the experiment on SF-295 CNS, 102% with SF-539 CNS, 98.3% in the experiment with UACC-257 melanoma and 111% in the experiment with M14 melanoma.

Regarding `COc1cc2oc(-c3cccc(C(=O)Nc4ccc5c(c4)OCO5)c3)cc(=O)c2c(O)c1OC`, the growth in the experiment on DU-145 prostate was 80.4%; in the experiment with K-562 leukemia, 94.5%; with MALME-3M melanoma, 88.1%; with MDA-MB-231 breast, 68.1%; in the experiment on RXF 393 renal, 81.5%; in the experiment with SF-268 CNS, 58.7%. In addition, the growth was 92.1% in the experiment with SF-295 CNS, 88.8% with SF-539 CNS, 78.2% in the experiment on UACC-257 melanoma and 89.7% in the experiment with M14 melanoma.

As to `O=C(c1ccccc1)N1N=C(c2ccc(-n3ccc(C(F)(F)F)n3)c(F)c2)CC1c1ccc[nH]1` (stereo not given), the growth with DU-145 prostate was 111%; in the experiment with K-562 leukemia, 96.5%; in the experiment with MALME-3M melanoma, 101%; with MDA-MB-231 breast, 99.5%; in the experiment with RXF 393 renal it was 112%; in the experiment with SF-268 CNS, 104%. In addition, the growth was 105% with SF-295 CNS, 109% with SF-539 CNS, 95.6% with UACC-257 melanoma and 107% in the experiment on M14 melanoma.

For the compound `CCCCCN1C=C/C(=C\C(=O)N2CCCc3ccccc32)c2ccccc21`, the growth was 94.1% with DU-145 prostate; 54.1% with K-562 leukemia; 86% in the experiment with MALME-3M melanoma; 97% in the experiment with MDA-MB-231 breast; 99.5% in the experiment on RXF 393 renal; 87.2% in the experiment on SF-268 CNS. For the same compound, the growth in the experiment on SF-295 CNS was 85.7%; with SF-539 CNS, 97.2%; with UACC-257 melanoma, 89.8%; with M14 melanoma it was 100%.

As for `CCOC(=O)c1cc(C(=O)c2ccc(Br)cc2)n2ccc(/C=C/c3cc[n+](CC(=O)c4ccc(OC)cc4)cc3)cc12`, the growth in the experiment with DU-145 prostate was 87%; in the experiment with K-562 leukemia, 3.23% (active); with MALME-3M melanoma, 97.9%; in the experiment on MDA-MB-231 breast, 71.6%; in the experiment with RXF 393 renal it was 94.4%; in the experiment with SF-268 CNS, 110%. The growth in the experiment on SF-295 CNS is 103%; in the experiment with SF-539 CNS, 102%; in the experiment with UACC-257 melanoma it was 100%; in the experiment on M14 melanoma, 95.9%.

For `COc1cc2c(=O)n(CCCN(C)C)c3c4cc5c(cc4ccc3c2cc1OC)OCO5`, the growth with DU-145 prostate was 63.5%; with K-562 leukemia it was 56.3%; in the experiment with MALME-3M melanoma, 67.8%; in the experiment on MDA-MB-231 breast it was 67%; with RXF 393 renal, 45.3%; in the experiment on SF-268 CNS it was 50.4%. Moreover, the growth is 42.5% in the experiment on SF-295 CNS, 46.2% in the experiment on SF-539 CNS, 93.1% with UACC-257 melanoma and 66.6% in the experiment on M14 melanoma.

Regarding `CCNC(=O)Oc1ccc(/C(=C(\C)c2ccccc2)c2ccc(OCCN3CCCCC3)cc2)cc1`, the growth was 84.1% in the experiment with DU-145 prostate; 6.5% (active) with K-562 leukemia; 46.6% in the experiment on MALME-3M melanoma; 70.7% in the experiment with MDA-MB-231 breast; 59.3% in the experiment on RXF 393 renal; 68.1% with SF-268 CNS. Further, the growth is 29.7% with SF-295 CNS, 24.3% with SF-539 CNS, -26.4% (active) with UACC-257 melanoma and -2.47% (active) in the experiment with M14 melanoma.

Take `CN(C)c1ccc(Nc2c3ccccc3nc3cc(NC(=O)CCN4CCCC4)ccc23)cc1`: the growth with DU-145 prostate was -38.5% (active); with K-562 leukemia, -4.43% (active); in the experiment with MALME-3M melanoma it was -90.9% (active); in the experiment on MDA-MB-231 breast, -38.1% (active); with RXF 393 renal, -6.44% (active); in the experiment with SF-268 CNS, -6.93% (active). The growth with SF-295 CNS was 6.34% (active); in the experiment with SF-539 CNS, -69% (active); with UACC-257 melanoma it was -52% (active); with M14 melanoma it was -84.9% (active).
